# Measurements as given in PubChem BioAssay (NCI).
# Compounds without any hit were thinned out: in the full panel of roughly 83,000, 20% have a hit.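 Values shown are percent growth following 48 h exposure of cells in 96-well plates to a single concentration of compound; below 10 was considered active.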 Values without a mark were called inactive. Activity calls are given as the source filed them.
# How the values were obtained:
# Test in all cases: NCI-60 one-dose screen, 48 h (100 = growth as untreated, 0 = no growth, -100 = all killed)
# NCI-H23 lung = details: 10 µM unless noted
# NCI-H226 lung = details: 10 µM unless noted
# NCI-H322M lung = details: 10 µM unless noted
# HOP-62 NSCLC = details: 10 µM unless noted
# HOP-92 NSCLC = details: 10 µM unless noted
# A549/ATCC NSCLC = details: 10 µM unless noted
# 786-0 renal = details: 10 µM unless noted
# COLO 205 colon = details: 10 µM unless noted
# NCI-H522 lung = details: 10 µM
SMILES,growth (NCI-H23 lung),growth (NCI-H226 lung),growth (NCI-H322M lung),growth (HOP-62 NSCLC),growth (HOP-92 NSCLC),growth (A549/ATCC NSCLC),growth (786-0 renal),growth (COLO 205 colon),growth (NCI-H522 lung)
O=C1/C(=C\c2coc3ccccc3c2=O)c2ccccc2N1c1c(Cl)cccc1Cl,55.4%,90.7%,73.7%,68.2%,32.1%,26.6%,27%,55.3%,–
c1ccc2c(-c3nc4ccccc4[nH]3)cccc2c1,44.2%,79%,64.5%,43%,53.3%,38.6%,55.5%,24.6%,–
COc1ccc(NC(=O)c2ccc(-c3ccccc3)cc2)c(C(N)=O)c1,94.5%,94.9%,91.6%,103%,103%,94.1%,106%,110%,–
CCCCCCCCCCN1CCC(N2CCCCC2)CC1,38%,69.5%,88%,-64.7% (active),-12.4% (active),–,-93.1% (active),-85.7% (active),-59.7% (active)
O=C(NC1CCCCC1)c1ccc(Nc2ncnc3c2cnn3-c2ccccc2)cc1,72%,19.1%,64%,-66.5% (active),37.7%,16.6%,72.1%,65.4%,–
